{"source": "the supplement of paper PMC8728848", "binders": {"B1": {"name": "Epa1-NP-mutant-E227A (Candida glabrata), Q6VBJ0 (protein)", "chain": "MILNPALFLNKCVCIYTTLILLLLTNGGYATSSNDISLASKDPTTFPLGCSPDITTPKKGLSMELYSYDFRKKGSYPCWDAAYLDPNYPRTGYKSHRLLAKVDGVTGNINFYYHATKGCTPQLGHLPASYNYPKPLTMTNFTMLLYGYFRPKVTGFHTFTISADDLLFVNFGAGNAFDCCRRDSSADHFGNYQAYAIWGSKTAKDELTVHLDAGVYYPIRLFYNNRAYDGALSFTFKTESNENTVSDFSEYFFSLDDTEEGCPGLISYDSSCASVKTSKIIGIDYHTETPNENLVPITKTIYHLGIPCTGTTTTPLCGSGFYDPLANKCVTINTSSTSSVTKTTSHTTSKEVSFHSSISSQKTLIPKSIPSPYGPIKSQSIPTEMETSSEISSSEYAFSDVISTPSHSPYTKKHSSLNSSSYTSTVIHSLTSYSISQGIFSTSLSEQNITSKSSTDKFSTATSMSNNITQSSIIISQFSTNNENYTTTSMHTSSDKISTETLNNSISTTTSILFSNSSTILKNNTTIISSDKDTHYHPVNPTIVCSTNKTEIICASITQPSISNSNNHWSSSVLKFNSTTVRSTLPSSAGSNETSINVPFSSSTESNTSTSSTSTSNSKMVRSTLPSSAGSNETSISVPFSSSTESNTSTSSTSTSNSKMVRSTLPSSAGSNETSINVPFSSSTESNTSTSSTSTSNSKTVRSTPFSSAGIIMTSLSQRNNKSASSYASSNSKCYNTADSCRKVHSTPSYLLTSSYTSEGVDYDCSLVSTKLKINDTNCVNNKHTTKSCLKTSVTTTIPTLEIKTARKSSSNTIGLHSYPTSSPNKSISSAPIIGYISSFKTIKTASPSYQTSDLTTITTITSLNNPGSTAVENTHESNDKSRKTSSNDISSKHSVIKETKDAVESSNKSHQTNTLKCSSIIIASSSHNSYESLGGTTLTLTLSKVYSPQNNDTLPFLEISEVNPSRTVLPESSKMMQYLTSTEERNKTARNTIATNIVSISTFHFEGEGNAIRMGYTQLLLMLIGIIVMNIGT"}}, "assay_in_all_cases": "glycan array binding signal (z-score within array); higher = stronger binding", "details_in_all_cases": "glycan notation: IUPAC condensed, linker removed; mutation: E227A", "key": {"Gal6S(b1-4)Glc6S": {"target": "Gal6S(b1-4)Glc6S", "method_in_brief": "(§1)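 The Consortium for Functional Glycomics database supplied 3228 glycan arrays, of which those lacking an available protein sequence were dropped. The binding signal, a within-array Z-score, was averaged across arrays of the same protein sequence and across linkers. Negative scores can be read as non-binding.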"}, "Gal6S(b1-4)GlcNAc": {"target": "Gal6S(b1-4)GlcNAc", "method_in_brief": "as §1"}, "Gal6S(b1-4)GlcNAc6S": {"target": "Gal6S(b1-4)GlcNAc6S", "method_in_brief": "as §1"}, "GalNAc(b1-4)GlcNAc6S": {"target": "GalNAc(b1-4)GlcNAc6S", "method_in_brief": "as §1"}, "GalNAc4S6S(b1-4)GlcNAc": {"target": "GalNAc4S6S(b1-4)GlcNAc", "method_in_brief": "as §1"}, "Glc(a1-6)Glc(a1-6)Glc": {"target": "Glc(a1-6)Glc(a1-6)Glc", "method_in_brief": "as §1"}, "[1]": {"target": "GlcNAc(a1-4)Gal(b1-4)GlcNAc", "method_in_brief": "as §1"}, "[2]": {"target": "GlcNAc(a1-4)Gal(b1-4)GlcNAc(b1-3)Gal(b1-4)Glc", "method_in_brief": "as §1"}, "[3]": {"target": "GlcNAc(b1-2)Man(a1-3)[GlcNAc(b1-2)Man(a1-6)]Man(b1-4)GlcNAc(b1-4)GlcNAc", "method_in_brief": "as §1"}, "GlcNAc(b1-3)Fuc": {"target": "GlcNAc(b1-3)Fuc", "method_in_brief": "as §1"}, "[4]": {"target": "GlcNAc(b1-3)Gal(b1-3)GalNAc", "method_in_brief": "as §1"}, "[5]": {"target": "GlcNAc(b1-3)Gal(b1-4)GlcNAc(b1-3)Gal(b1-4)GlcNAc(b1-2)[GlcNAc(b1-3)Gal(b1-4)GlcNAc(b1-3)Gal(b1-4)GlcNAc(b1-6)]Man(a1-6)[GlcNAc(b1-3)Gal(b1-4)GlcNAc(b1-3)Gal(b1-4)GlcNAc(b1-2)Man(a1-3)]Man(b1-4)GlcNAc(b1-4)[Fuc(a1-6)]GlcNAc", "method_in_brief": "as §1"}, "[6]": {"target": "GlcNAc(b1-3)Gal(b1-4)GlcNAc(b1-6)[GlcNAc(b1-3)Gal(b1-3)]GalNAc", "method_in_brief": "as §1"}, "GlcNAc(b1-3)GalNAc": {"target": "GlcNAc(b1-3)GalNAc", "method_in_brief": "as §1"}, "[7]": {"target": "Man(a1-2)Man(a1-3)[Man(a1-2)Man(a1-6)]Man", "method_in_brief": "as §1"}, "[8]": {"target": "Man(a1-2)Man(a1-3)[Man(a1-6)]Man(a1-6)[Man(a1-2)Man(a1-3)]Man(b1-4)GlcNAc(b1-4)GlcNAc", "method_in_brief": "as §1"}, "[9]": {"target": "Man(a1-3)[Man(a1-6)]Man(a1-6)[Man(a1-3)]Man", "method_in_brief": "as §1"}, "[10]": {"target": "Neu5Ac(a2-3)Gal(b1-3)[Fuc(a1-4)]GlcNAc", "method_in_brief": "as §1"}, "[11]": {"target": "Neu5Ac(a2-3)Gal(b1-3)]Neu5Ac(a2-3)Gal(b1-4)]GlcNAc", "method_in_brief": "as §1"}, "[12]": {"target": "Neu5Ac(a2-3)Gal(b1-4)GlcNAc(b1-3)Gal(b1-4)GlcNAc(b1-3)Gal(b1-4)GlcNAc", "method_in_brief": "as §1"}, "[13]": {"target": "Neu5Ac(a2-3)Gal(b1-4)[Fuc(a1-3)]GlcNAc(b1-3)GalNAc", "method_in_brief": "as §1"}, "[14]": {"target": "Neu5Ac(a2-3)Gal(b1-4)[Fuc(a1-3)]GlcNAc(b1-6)[Neu5Ac(a2-3)Gal(b1-3)]GalNAc", "method_in_brief": "as §1"}, "[15]": {"target": "Neu5Ac(a2-6)Gal(b1-4)GlcNAc(b1-2)Man(a1-3)Man(b1-4)GlcNAc(b1-4)GlcNAc", "method_in_brief": "as §1"}, "[16]": {"target": "Neu5Ac(a2-6)Gal(b1-4)GlcNAc(b1-2)Man(a1-6)[Man(a1-3)]Man(b1-4)GlcNAc(b1-4)GlcNAc", "method_in_brief": "as §1"}, "[17]": {"target": "Neu5Ac(a2-6)Gal(b1-4)GlcNAc(b1-3)Gal(b1-4)GlcNAc(b1-6)[Gal(b1-3)]GalNAc", "method_in_brief": "as §1"}, "[18]": {"target": "Neu5Ac(a2-8)Neu5Ac(a2-8)Neu5Ac(a2-3)[Gal(b1-3)GalNAc(b1-4)]Gal(b1-4)Glc", "method_in_brief": "as §1"}}, "note": "This is one part of a sample in which the strongest signals are shown more often than they occur.", "data": [{"binder": "B1", "values": [{"measurement": "glycan array binding signal (z-score)", "setting": "Gal6S(b1-4)Glc6S", "value": 6.39}, {"measurement": "glycan array binding signal (z-score)", "setting": "Gal6S(b1-4)GlcNAc", "value": 5.93}, {"measurement": "glycan array binding signal (z-score)", "setting": "Gal6S(b1-4)GlcNAc6S", "value": 15.2}, {"measurement": "glycan array binding signal (z-score)", "setting": "GalNAc(b1-4)GlcNAc6S", "value": -0.184}, {"measurement": "glycan array binding signal (z-score)", "setting": "GalNAc4S6S(b1-4)GlcNAc", "value": -0.197}, {"measurement": "glycan array binding signal (z-score)", "setting": "Glc(a1-6)Glc(a1-6)Glc", "value": -0.201}, {"measurement": "glycan array binding signal (z-score)", "setting": "[1]", "value": -0.198}, {"measurement": "glycan array binding signal (z-score)", "setting": "[2]", "value": -0.194}, {"measurement": "glycan array binding signal (z-score)", "setting": "[3]", "value": -0.191}, {"measurement": "glycan array binding signal (z-score)", "setting": "GlcNAc(b1-3)Fuc", "value": -0.185}, {"measurement": "glycan array binding signal (z-score)", "setting": "[4]", "value": -0.176}, {"measurement": "glycan array binding signal (z-score)", "setting": "[5]", "value": -0.163}, {"measurement": "glycan array binding signal (z-score)", "setting": "[6]", "value": -0.207}, {"measurement": "glycan array binding signal (z-score)", "setting": "GlcNAc(b1-3)GalNAc", "value": -0.214}, {"measurement": "glycan array binding signal (z-score)", "setting": "[7]", "value": -0.166}, {"measurement": "glycan array binding signal (z-score)", "setting": "[8]", "value": -0.198}, {"measurement": "glycan array binding signal (z-score)", "setting": "[9]", "value": -0.196}, {"measurement": "glycan array binding signal (z-score)", "setting": "[10]", "value": -0.197}, {"measurement": "glycan array binding signal (z-score)", "setting": "[11]", "value": -0.213}, {"measurement": "glycan array binding signal (z-score)", "setting": "[12]", "value": -0.202}, {"measurement": "glycan array binding signal (z-score)", "setting": "[13]", "value": -0.12}, {"measurement": "glycan array binding signal (z-score)", "setting": "[14]", "value": -0.16}, {"measurement": "glycan array binding signal (z-score)", "setting": "[15]", "value": -0.2}, {"measurement": "glycan array binding signal (z-score)", "setting": "[16]", "value": -0.2}, {"measurement": "glycan array binding signal (z-score)", "setting": "[17]", "value": 0.553}, {"measurement": "glycan array binding signal (z-score)", "setting": "[18]", "value": -0.194}]}]}
